About 83,000 compounds went through this panel and 20% of them were active in at least one assay; those are over-represented in the sample as a whole.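 Plates (96-well) were seeded with cells, treated with compound at one concentration, and incubated for 48 hours before percent growth was determined.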 Values without a mark were called inactive. Activity calls are given as the source filed them. The calls were made as follows: active = growth percent below 10; inactive = the rest.
Legend:
Assay in all cases: NCI-60 one-dose screen, 48 h (100 = growth as untreated, 0 = no growth, -100 = all killed)
[1] = tested on: DU-145 prostate; conditions: 10 µM unless noted
[2] = tested on: K-562 leukemia; conditions: 10 µM unless noted
[3] = tested on: MALME-3M melanoma; conditions: 10 µM unless noted
[4] = tested on: MDA-MB-231 breast; conditions: 10 µM unless noted
[5] = tested on: RXF 393 renal; conditions: 10 µM unless noted
[6] = tested on: SF-268 CNS; conditions: 10 µM unless noted
[7] = tested on: SF-295 CNS; conditions: 10 µM unless noted
[8] = tested on: SF-539 CNS; conditions: 10 µM unless noted
[9] = tested on: UACC-257 melanoma; conditions: 10 µM
[10] = tested on: M14 melanoma; conditions: 10 µM unless noted
[11] = tested on: HCT-15 colon; conditions: 10 µM unless noted
[12] = tested on: HT29 colon; conditions: 10 µM unless noted
[13] = tested on: SNB-19 CNS; conditions: 10 µM unless noted
[14] = tested on: U251 CNS; conditions: 10 µM unless noted
[15] = tested on: PC-3 prostate; conditions: 10 µM unless noted
[16] = tested on: SK-MEL-5 melanoma; conditions: 10 µM unless noted
[17] = tested on: UACC-62 melanoma; conditions: 10 µM unless noted
[18] = tested on: LOX IMVI melanoma; conditions: 10 µM unless noted
[19] = tested on: SK-MEL-28 melanoma; conditions: 10 µM unless noted
[20] = tested on: SNB-75 CNS; conditions: 10 µM unless noted

SMILES | growth [1] [%] | growth [2] | growth [3] [%] | growth [4] [%] | growth [5] | growth [6] [%] | growth [7] | growth [8] | growth [9] [%] | growth [10] [%] | growth [11] [%] | growth [12] | growth [13] [%] | growth [14] [%] | growth [15] [%] | growth [16] | growth [17] [%] | growth [18] | growth [19] [%] | growth [20] [%]
COc1ccc(C(=O)c2c(N)c(C#N)cn2-c2cccc(OC)c2)cc1 | 50.6 | 14.5% | 40.5 | 39.2 | 17.3% | 64.6 | -25.5% (active) | -5.54% (active) | 47.5 | 10.3 | 19.8 | 7.88% (active) | 26.8 | 33.8 | 33.9 | 35.1% | 18.8 | 37.9% | 45.8 | 
CCc1ccc(NC(=O)N[C@@H](Cc2cccc(F)c2)C(=O)N[C@@H]2C(=O)N3CCC[C@H]3C(=O)N3CCCC[C@H]3C(=O)N[C@@H](C)C(=O)N3C[C@H](C)C[C@H]3C(=O)O[C@H]2C)c(F)c1 | 25.2 | 17.5% | 41.4 | 26.8 | -10.1% (active) | 34.9 | 4.24% (active) | 29.8% | 22.2 | 22 | 11.6 | 20.1% | 27.5 | 31.1 | 15.1 | -20.9% (active) | 21.1 | 14.1% | 36.1 | 
CN1C(=O)/C(=C/C=C/c2ccco2)SC1=S | 101 | 77.7% | 36 | 86.8 | -20.9% (active) | 91.2 | 101% | 84.7% | 88.1 | 45 | 63.5 | 90.9% | 88.5 | 66.8 |  | 40% | 77.2 | 75.5% | 83.9 | 92.6
COc1ccc2c(ccn2C(=O)N2c3ccccc3Sc3ccccc32)c1 | 28.2 | 18.7% | 51.3 | 64.5 | 12% | 63 | 16.5% | 11.6% | 70.3 | 21.8 | 32.7 | -12.6% (active) | 30.8 | 27 | 35.2 | 24.5% | 33.3 | 46.5% | 66.4 | 
COc1cc(/C=N/n2cnc3oc(-c4ccccc4)cc3c2=N)cc(CN2CCOCC2)c1O | 89.3 | 5.46% (active) | 66.4 | 51.4 | -18.4% (active) | 72.4 | 68.1% | 60.9% | 110 | 73 | 27.9 | 60.3% | 101 | 53.7 | 64.6 | 62.3% | 62.5 | 8.3% (active) | 78.3 | 
CCc1ccc(NC(=O)N[C@@H](Cc2cc(F)cc(F)c2)C(=O)N[C@@H]2C(=O)N3CCC[C@H]3C(=O)N3CCO[C@H](C)[C@H]3C(=O)N[C@@H](CO)C(=O)N3C[C@H](C)C[C@H]3C(=O)O[C@H]2C)c(F)c1 | 26.4 | 21.5% | 40.8 | 33.3 | -5.23% (active) | 32.4 | 12.6% | 39.9% | 12.9 | 24 | 15.8 | 30.5% | 26.9 | 29 | 17.3 | -2.9% (active) |  | 20.4% | 43.4 | 20.3
CCOC(=O)c1ccc(N/C=C/C(=O)c2ccccc2)cc1 | 101 | 98.8% | 107 | 105 | 99% | 102 | 93.4% | 101% | 108 | 97 | 86.2 | 103% | 92.1 | 99.7 | 95.7 | 99.4% | 87.5 | 96.3% | 97.2 | 
COc1ccc(-c2cc(-c3ccc(Cl)cc3)nc3nc(N)nn23)cc1 | 101 | 116% | 118 | 104 | 91.8% | 89.9 | 97.3% | 95.5% | 109 | 117 | 90.2 | 99.5% | 91.5 | 91 | 106 | 93.6% |  | 105% | 116 | 104
